Screening data as filed in PubChem BioAssay.
An excerpt weighted towards active compounds, which were near 2.4% of everything screened.
Cruzain Triton = blocks cruzain activity in presence of Triton detergent; P25779; purified cruzain, Z-FR-AMC fluorescence, 0.01% Triton; Potency, µM, actives largely listed as inhibitors; 0.43% of 200,000 active; AID 1478; further: nearly all actives have a fitted effect of over 40% in size
Target sequence (P25779 123-467 limits assumed): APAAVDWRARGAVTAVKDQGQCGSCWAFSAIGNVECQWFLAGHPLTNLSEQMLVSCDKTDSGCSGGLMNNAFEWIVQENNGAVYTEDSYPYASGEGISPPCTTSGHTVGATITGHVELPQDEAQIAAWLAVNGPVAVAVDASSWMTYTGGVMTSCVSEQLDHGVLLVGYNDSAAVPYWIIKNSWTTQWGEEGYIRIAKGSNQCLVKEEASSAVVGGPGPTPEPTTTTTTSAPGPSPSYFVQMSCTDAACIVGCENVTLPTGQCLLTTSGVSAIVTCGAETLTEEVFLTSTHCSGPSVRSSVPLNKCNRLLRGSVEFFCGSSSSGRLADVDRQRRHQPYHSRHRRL
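15 min RT preincubation of 1.5 nM cruzain with compound, then 2 uM Z-FR-AMC added; kinetic AMC fluorescence, 60 s delta. Triton X-100 0.01%, pH 5.5.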
Cruzain inh noDet = blocks cruzain activity in detergent-free assay; P25779; Potency, µM, usual class: inhibitors; AID 1476; 2.3% of 200,000 active; purified cruzain, Z-FR-AMC fluorescence, no detergent; further: nearly all actives have a fitted effect of over 40% in size
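Detergent-free condition (0.00005% Triton X-100) in acetate buffer pH 5.5 with DTT. 1.5 nM enzyme and compound were pre-mixed 15 min, then 2 uM Z-FR-AMC substrate added; reaction progress from fluorescence change between first and third reads (60 s).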
Of the large screens only hits and unclear results are named; the others gave an inactive call. The call rests on the fitted dose curve; in most records, active means well fitted curve in the direction sought with a large enough effect; inconclusive means small, poorly fitted or top-dose-only effect, or another doubt; inactive means no such curve, though single readings can be large; an effect the other way counts as inactive or inconclusive.

Cc1ccnc(NC(=S)NC(=O)/C=C/c2ccccc2)c1	Cruzain inh noDet inconclusive
O=C(NCCCNCCCNC(=O)c1ccccn1)c1ccccn1	none
COc1cc(SC#N)ccc1N=Cc1c(C)[nH]n(-c2ccc(Cl)cc2)c1=O	Cruzain inh noDet 20µM
Cc1ccc(C(=O)OCC(=O)Nc2sc3c(c2C#N)CCC3)cc1	Cruzain inh noDet 20µM
CCn1c(N)c(C(=O)NCc2ccco2)sc1=S	Cruzain inh noDet inconclusive
O=C(CSc1oc(-c2ccccc2)nc1S(=O)(=O)c1ccc(Cl)cc1)Nc1ccc(F)cc1	none
Cc1cccc(C(=O)N2c3ccccc3C(=O)OC2c2ccc3c(c2)OCO3)c1 (stereo not given)	Cruzain inh noDet inconclusive
O=C1CN(C(=O)COC(=O)Cc2ccsc2)c2ccccc2N1	none
COc1ccc(OC)c(C(=O)c2ccc(C(=O)Nc3cccc4ccccc34)cc2)c1	Cruzain inh noDet 25.1µM
O=C(Nc1ccc(Cl)c(-c2nc3ccccc3o2)c1)c1ccc(-c2cccc([N+](=O)[O-])c2)o1	none
COc1ccc(-c2nc3c(c(=O)[nH]c(=O)n3Cc3ccccc3)n2C)cc1	none
COc1cc(C2CC(=O)Nc3c2c(C)nn3-c2nncc(-c3ccc(C)cc3)n2)cc(OC)c1OC (stereo not given)	none
CCc1cccc(C)c1NC(=O)CCCn1c(=O)c2cccn2c2cccnc21	none
O=C(CSc1nc2ccccc2s1)N1c2ccccc2Sc2ccc(Cl)cc21	Cruzain inh noDet 16µM
COc1cccc(Nc2nc(-c3ccc4c(c3)OCCO4)cs2)c1	Cruzain inh noDet 25.1µM
O=C(Nc1ccc(F)cc1)C1CCN(c2nnnn2-c2ccccc2)CC1	none
COc1cc2c(cc1NC(=O)COc1cc(C)cc(C)c1)oc1ccccc12	none
COc1ccc(CCNC(=O)CSc2nnc(-c3ccc(F)cc3)c3ccccc23)cc1OC	Cruzain inh noDet inconclusive
COc1cccc(-c2nn3c(-c4ccccn4)nnc3s2)c1	none
O=C(Nc1ccc(-c2nc3ccccc3o2)c(O)c1)c1ccccc1	none
CCOC(=O)N1CCC2(CC1)C(C#N)=C(N)Oc1c2c(C)nn1-c1cccc(Cl)c1	none
CN1C(=O)C2(c3ccccc31)N(c1ccc(Br)cc1)C(=O)CS2(=O)=O (stereo not given)	Cruzain inh noDet 10µM
O=C(CCN1C(=O)/C(=C/C=C/c2ccccc2)SC1=S)Nc1cccnc1	Cruzain inh noDet inconclusive
CC(=O)c1nnn(-c2nc(N)nc(N(c3ccccc3)c3ccccc3)n2)c1C	Cruzain inh noDet inconclusive
Cc1ccc(Cl)cc1-n1c(=O)c2sc3ccccc3c2n(Cc2ccccc2)c1=O	none
O=C(CSc1nc2c([nH]c3ccccc32)c(=O)n1-c1ccccc1F)Nc1cccc(Cl)c1	Cruzain inh noDet 13µM
CCOc1ccc(C(=O)Nc2ccc(S(=O)(=O)N(Cc3ccccc3)c3ccccc3)cc2)cc1	Cruzain inh noDet inconclusive
Cc1ccc(/C=N/N2CCN(Cc3cccc4ccccc34)CC2)s1	Cruzain inh noDet 10µM
CC(C)OCCCn1c(=O)c2ccccc2n2c(-c3ccc(F)cc3)nnc12	none
Cc1ccc(/C=N/c2sc3c(c2C#N)CCC3)s1	none
CC1CCN(C(=O)C2CCC(C)(C(=O)O)C2(C)C)CC1 (stereo not given)	none
CCC1=C(OC(=O)N(CC)CC)N2C(=O)OC(=NCC3CC3)[C@]2(C)[C@H]2C1=CC[C@H]1C(=O)NC(=O)[C@H]12	none
O=C(CSc1nc2c(oc3ccccc32)c(=O)n1-c1ccccc1F)Nc1ccccc1	none
COc1ccccc1-c1nnc(NC(=O)C(C)SC2=NCCS2)s1 (stereo not given)	Cruzain inh noDet 15.8µM
Cc1cc(C)c(C)c(C(=O)CSc2nnc(-c3ccc4[nH]c(C)c(C)c4c3)o2)c1C	Cruzain inh noDet inconclusive
O=C(Nc1nc(-c2ccccn2)cs1)c1ccc(Br)s1	Cruzain inh noDet inconclusive
COc1ccccc1NS(=O)(=O)c1cccc(C(=O)N/N=C/c2cn(-c3ccccc3)nc2-c2ccccc2)c1	Cruzain inh noDet 12.6µM
COc1ccc(C2CC(=O)N3CN(c4ccccc4F)CSC3=C2C#N)cc1OC (stereo not given)	none
COc1ccc(-n2nc3c(c2NC(=O)C(=O)NCc2ccccc2)CSC3)cc1	Cruzain inh noDet 7.9µM
C=CCC(C)(O)c1ccccc1 (stereo not given)	none
O=C(N/N=C\c1ccc(-c2ccc([N+](=O)[O-])cc2)o1)c1ccc2c(c1)OCO2	Cruzain inh noDet 7.9µM
CCn1c(CN2CCC(C)CC2)nc2cc(NC(=O)COc3ccc(Cl)c(C)c3)ccc21	none
COc1cccc(-c2nn(-c3ccccc3)cc2C(=O)n2nnc3ccccc32)c1	Cruzain inh noDet 32µM
Cc1ccc(C)c(NS(=O)(=O)c2ccc3c(c2)Cc2cc(S(=O)(=O)Nc4cc(C)ccc4C)ccc2-3)c1	Cruzain inh noDet 7.9µM
COc1cccc(-c2nn(-c3ccccc3)cc2C(=O)O)c1	none
Cc1nc(/N=C(\N)NC(=O)N2c3ccccc3Sc3ccccc32)nc2ccccc12	Cruzain inh noDet 7.9µM
Cc1ccc(S(=O)(=O)N2CCN=C2SCc2ccc(Cl)c(Cl)c2)cc1	none
COc1ccccc1N/C(N)=N/c1nc(CSc2ccc(C)cc2)cc(=O)[nH]1	Cruzain inh noDet inconclusive
Cc1ccc(NC(=S)/C(=C(\[O-])c2ccc(C)c([N+](=O)[O-])c2)[n+]2ccccc2)cc1C	Cruzain inh noDet 25µM
COC(=O)c1c(C(=O)OC)c(-c2cccc(C)c2)n2c1CS(=O)(=O)C2	none
COc1ccc(/C=C/C(=O)OCC(=O)Nc2cc(C(F)(F)F)ccc2Cl)cc1	Cruzain inh noDet 25.1µM
O=C(CN1CCCCCCC1)N/N=C/c1ccc(F)c(F)c1	none
O=C(Nc1nc(-c2cc(Cl)sc2Cl)cs1)c1cccs1	Cruzain inh noDet inconclusive
CCCCC/C=C\C\C=C/C=C/C=C/[C@@H](SCC(NC(C)=O)C(=O)O)[C@@H](O)CCCC(=O)O (stereo not given in full)	none
CC(C)NC(=O)CCS(=O)(=O)c1ccc(Br)s1	none
Nc1ncnc2nc(SCCN3CCCCC3)[nH]c12	none
COc1ccc(C(NC(=O)c2ccc(-c3ccccc3)cc2)c2ccccc2)cc1 (stereo not given)	Cruzain inh noDet 7.94µM
CCC1CN(C(=O)N2CCC(C(=O)NCc3ccccc3F)CC2)c2ccccc2O1 (stereo not given)	none
O=C(NCCc1csc(-c2ccc(C(F)(F)F)cc2)n1)c1ccc(F)c(F)c1	none
CCc1ccc(/C=C(\Cl)c2nc3cc(Cl)ccc3c(=O)[nH]2)cc1	Cruzain inh noDet 10µM
CC(=O)Nc1nc(-c2ccc(Br)s2)cs1	Cruzain inh noDet 13µM
COc1ccc(-c2coc3cc4oc(=O)cc(C)c4cc23)cc1F	none
C=CCn1c(C)cc(C(=O)CSc2nc3ccccc3[nH]2)c1C	none
COc1cc(NC(=O)COC(=O)[C@@H]2CCCN2S(=O)(=O)c2ccc(Cl)cc2)cc(OC)c1OC	Cruzain inh noDet inconclusive
O=C(CSc1nnc(NC(=O)c2ccccc2Cl)s1)Nc1ccc2c(c1)oc1ccccc12	Cruzain inh noDet 4µM
COc1ccc(C(C)NC(=O)c2ccccc2)cc1 (stereo not given)	none
COc1ccc(CNC(=O)C(=O)Nc2c3c(nn2-c2ccccc2)CSC3)cc1	Cruzain inh noDet 25µM
O=c1c(CCc2ccccc2)nc2cnc(Nc3ccccc3)nc2n1Cc1cccs1	Cruzain inh noDet 25µM
Cc1nc2cccc([N+](=O)[O-])c2n1CCCN(C)C	none
Cc1ccc(C(=O)NC(=S)Nc2ccc(-c3cc4ccccc4oc3=O)cc2)c(C)c1	Cruzain inh noDet inconclusive
